Sampled rows, rich in hits. Any-hit rate of the full collection: about 21%.
IL-1B inflam inh: inflammasome signaling inhibition, IL-1 beta readout | THP-1 LPS/ATP IL-1B secretion, AlphaLISA, 16 h; active compounds read low | 4.7% of 360,000 active | activity change, % at 57.5 µM; in the data active = activity change below about -50%; inconclusive = mostly about -30% to -49%; also: % is scaled to controls: 0 for no effect and ±100 for the full control effect
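THP-1 cells pretreated 1 hr with compounds (up to 57.5 uM final), then stimulated with LPS (250 ng/mL final) plus ATP (1.25 mM final); secreted IL-1B measured by AlphaLISA after 16 hr, decreased signal indicating inhibition.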
ClpP mod: qHTS Assay for Activators of ClpP. Potency, µM (titrated, usually from 57.5 µM), inactives show at the top dose activity change, negative = active. 1.9% of 340,000 active. ATP-dependent Clp protease proteolytic subunit (Bacillus subtilis (strain 168)), P80244. purified B. subtilis ClpP, FRET peptide cleavage, 20 min; active = well fitted falling curve with a large enough effect; inconclusive = small, poorly fitted or top-dose-only effect; inactive = no such curve, though single readings can be large or run the other way; also: potency is read from the fitted curve at half-maximal effect; the source files actives as falling curves though it sought activators and does not explain the sign; nearly all actives have a fitted effect of over 65% in size
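FRET quenching reversal measured ClpP activation: 10 microg/mL B. subtilis ClpP at pH 8 with the FRET-FV decapeptide, read at 430 nm after 320 nm excitation. The 20-min minus 0-min signal was scaled between DMSO/no-enzyme wells and ADEP (5.8 microM final).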
DT40 TDP1 CPT: growth inhibition of DT40 Tdp1-/-;hTDP1 cells with camptothecin (screen for TDP1 inhibitors). Potency, µM (series often up to 46.2 µM), for inactives: at the highest dose activity change, negative = growth inhibition, hits mostly inhibitors. 12% of 420,000 active. chicken DT40 Tdp1-/-;hTDP1 cells + 20 nM CPT, ATP luminescence, 48 h. AID 686979; also: potency is read from the fitted curve at half-maximal effect; % is scaled to controls: 0 for no effect and ±100 for the full control effect; nearly all actives have a fitted effect of over 55% in size
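Chicken DT40 Tdp1-/- cells complemented with human TDP1, 400 cells/well, exposed to compounds plus 20 nM camptothecin for at least 48 h at 37 C; viability read as ATP content by CellTiter-Glo luminescence.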
D3 antag: blocks the human D3 dopamine receptor. D3R cells, DiscoveRx beta-arrestin luminescence, antagonist mode; active compounds read low. max response, negative = inhibition, %. P35462. 2.5% of 360,000 active; in the data active = max response below about -50%; inconclusive = no clear call, values can overlap the other calls; also: % is scaled to controls: 0 for no effect and ±100 for the full control effect
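Cells expressing the human receptor were seeded at 1500 cells/well, incubated overnight at 37 degrees C in 5% CO2, then exposed to library compounds with dopamine controls for 90 minutes at 37 degrees C before luminescent detection.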
DRD3 agonist: activates the human D3 dopamine receptor. D3R DiscoveRx beta-arrestin cells, luminescence, 90 min. 0.58% of 410,000 active. max activation, %. AID 652048. P35462; in the data active = max activation above about 30%; also: 0% is about no effect
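Cells at 1500/well, incubated overnight, then treated with pinned compounds (dopamine as control) for 90 min at 37 degrees C. DiscoveRx reagent added for 30 - 60 minutes at room temperature; luminescence read.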
DT40 TDP1 no CPT: qHTS for Inhibitors of human tyrosyl-DNA phosphodiesterase 1 (TDP1): qHTS in cells in absence of CPT | Potency, µM (titrated, usually from 46.2 µM), inactives show top-dose activity change, negative = growth inhibition, most hits filed as inhibitors | 15% of 420,000 active | DT40 Tdp1-/- hTDP1 cells, no CPT, ATP luminescence, 48 h | AID 686978, 2013; also: potency is read from the fitted curve at half-maximal effect; % is scaled to controls: 0 for no effect and ±100 for the full control effect; nearly all actives have a fitted effect of over 55% in size
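Compound effects on proliferation are scored in DT40 Tdp1-/-;hTDP1 cells in the absence of CPT. ATP levels (CellTiter-Glo luminescence) are recorded after a ≥48 hr, 37 °C incubation.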
Active calls of the source: *; ? = inconclusive; . = not tested or not shown. Unless noted, calls follow the shape of the dose curve; as a rule, active = well fitted inhibition curve with a large enough effect; inconclusive = small, poorly fitted or top-dose-only effect; inactive = flat fitted curve, though single readings scatter.

SMILES	IL-1B inflam inh	ClpP mod	DT40 TDP1 CPT	D3 antag	DRD3 agonist	DT40 TDP1 no CPT
COc1cc(C(=O)Nc2ccc(C(=O)c3ccncc3)cc2)cc(OC)c1OC	-14.6	-0.4%	14.6µM*	0.0	2.7	23.1µM*
O=C(Nc1ccccc1C(F)(F)F)N1CC=C(c2c[nH]c3ccccc23)CC1	.	?	20.6µM*	.	-29.9	25.9µM*
CCCC[n+]1ccn(-c2nc3ccccc3nc2[N-]S(=O)(=O)c2ccc(Br)cc2)c1	13.2	.	22.7%	-2.0	-3.9	-9.0%
O=c1cc(-c2cccc(F)c2)[nH]c2ccccc12	51.1	-13.4%	1.03µM*	-18.5	-6.6	0.581µM*
CCOc1ccc(-c2ccc(NS(=O)(=O)c3ccc([N+](=O)[O-])cc3)cc2)nn1	-1.8	-0.7%	?	-8.4	-4.7	0.5%
CC(=O)C1CCC2C3CC(C)=C4CC(O)CCC4(C)C3CCC12C (configuration not stated)	-98.7*	.	3.2%	-4.6	65.4*	20.6µM*
Cn1c(=O)c2cc(NC(=O)NCc3ccc(Cl)cc3Cl)ccc2n1Cc1ccc(F)cc1	0.0	4.2%	?	14.8	1.1	?
COc1cccc(NS(=O)(=O)c2cc3c4c(c2)C(C)C(=O)N4CCC3)c1 (configuration not stated)	.	-1.0%	?	.	-2.4	?
O=C1CSc2ccc(C(=O)NCCc3ccc(Cl)cc3Cl)cc2N1	-5.3	-13.6%	?	23.1	-1.1	14.6µM*
CCc1ccc(-c2nc(CN3CCC(C(=O)NCCc4ccc(C)cc4)CC3)c(C)o2)cc1	.	1.0%	-9.6%	.	0.3	?
CC1(C)N=C(SCC(=O)Nc2ccc(Cl)cc2)C(c2ccc(Cl)cc2)=N1	-108.8*	-6.2%	?	36.3	3.9	18.4µM*
CCn1c(N2CCN(C(=S)NC)CC2)nc2ccccc21	-6.9	-0.8%	-24.5%	-12.6	-12.1	1.3%
COC(=O)C1=C(C)N(Cc2ccccc2)C(=NCCc2c[nH]c3ccccc23)N[C@H]1c1cccc(F)c1	-50.4*	0.3%	5.17µM*	-1.1	-21.4	2.59µM*
O=C(CSc1nc(-c2ccccc2)ns1)NCC1CCCO1 (configuration not stated)	9.3	-2.6%	-22.7%	-6.3	10.8	-1.7%
Cc1cccc(NC(=O)C2CCCN2S(=O)(=O)c2ccc3nc(-c4ccccc4)[nH]c3c2)c1 (configuration not stated)	.	4.2%	?	.	13.1	18.4µM*
CC1(C)Cc2c(cnn2-c2ccc(F)cc2)C(NC(=O)CCc2ccncc2)C1 (configuration not stated)	14.5	-0.2%	1.4%	6.5	3.8	-0.3%
CCOC(=O)N1CCN(c2nc3ccc(C(=O)c4ccccc4)cc3n3cnnc23)CC1	-10.8	-2.1%	?	-17.8	3.1	?
CCc1ccc(Nc2nnc(SCC(=O)N(C)CC(=O)Nc3ccccc3CC)s2)cc1	-19.2	-3.6%	18.4µM*	-9.4	2.0	14.6µM*
OC[C@@H]1CN(Cc2ccncc2)C[C@H](n2cnc3c(NCc4ccco4)ncnc32)O1	1.0	-1.3%	-24.5%	23.6	-6.5	?
Cc1cccc(CS(=O)(=O)c2cn(CC(=O)N3CCOCC3)c3ccccc23)c1	0.0	0.5%	-1.7%	-6.9	3.2	-14.9%
CCCN(CCC)CCNC(=O)CCC(=O)Nc1ccc2nc(N3CCN(C)CC3)cc(C)c2c1	-28.1	3.8%	0.7%	?	4.4	-22.6%
CC(C)Oc1cc(F)ccc1-c1cc(C(=O)Nc2ccccc2)[nH]n1	-3.0	-2.2%	?	-5.9	0.8	23.1µM*
COc1cc2c(C(=O)N3CCN(c4cc(Cl)ccc4C)CC3)cn(CC(C)C)c(=O)c2cc1OC	.	-1.3%	?	.	-8.2	-18.2%
O=C(NCc1cccc(Cl)c1)C1Cc2c(-c3cccc(F)c3)ccnc2O1 (configuration not stated)	-9.7	-0.9%	20.6µM*	25.4	1.1	25.9µM*
CCN(C(=O)COC(=O)c1ccc2c(c1)OCO2)c1c(N)n(Cc2ccccc2)c(=O)[nH]c1=O	11.7	-18.0%	-18.4%	-5.0	-4.5	-26.5%
SMILES	IL-1B inflam inh	ClpP mod	DT40 TDP1 CPT	D3 antag	DRD3 agonist	DT40 TDP1 no CPT
COC(=O)c1scc(C#N)c1N/N=C(\C#N)S(=O)(=O)c1ccc(Cl)cc1	11.9	.	4.11µM*	-6.7	11.2	4.61µM*
CCO[C@H]1OC(C(=O)NC2CC2)=C[C@@H](C2CCCCC2)[C@@H]1CCCO	8.1	-0.5%	20.6µM*	-11.8	-11.9	23.1µM*
COc1ccc(-c2sc(Nc3ccccc3)n[n+]2-c2ccc(F)cc2)c(OC)c1OC	-13.4	1.6%	?	-17.5	2.6	13µM*
O=C(O)C1CC(=O)N(Cc2ccc3c(c2)OCO3)C1 (configuration not stated)	0.2	-0.8%	-2.8%	-106.0*	-14.2	1.0%
Nc1nonc1C(=O)NCCNC(=O)c1ccc(Cl)c(Cl)c1	44.0	.	-3.0%	5.9	-12.6	-16.8%
C=CCn1c(COc2ccccc2)nnc1SCC(=O)N/N=C/c1ccc(C)cc1	-21.0	-1.5%	?	21.9	-2.5	?
Cc1ccc([C@@H]2CC=C(C(=O)O)[C@H](c3ccccc3F)N2S(=O)(=O)c2ccccc2C)cc1	43.0	2.2%	-4.3%	-14.8	-15.9	-15.4%
O=C(O)/C=C/C(=O)Nc1ccccc1SC(F)(F)C(F)(F)C(F)(F)F	-104.3*	.	?	-5.3	-8.0	?
CC(C)c1ccc(NC(=O)CCNS(=O)(=O)c2ccc3c(c2)CCCC(=O)N3)cc1	.	-1.5%	.	.	-16.0	.
Nc1cc([N+](=O)[O-])ccc1Nc1ccccc1	-102.8*	.	14.6µM*	?	-11.3	6.51µM*
C=CCn1c(CNc2ccc(C)cc2)nnc1SCC(=O)N/N=C/c1ccc(O)cc1O	82.1	-1.0%	18.4µM*	140.8	9.8	?
COc1ccc(OC)c(NC(=O)CSc2n[nH]c(-c3ccccc3Cl)n2)c1	.	-0.4%	10.3µM*	.	-4.0	?
COc1cc(C(=O)NCc2ccc(S(N)(=O)=O)cc2)ccc1OCC(=O)Nc1cccc(C(F)(F)F)c1	5.5	.	-3.3%	8.6	-0.1	?
CCOC(=O)c1sc(NC(C)=O)cc1C	-20.2	-6.6%	-28.5%	0.0	-9.1	1.0%
COc1cc(C#Cc2c(-c3cncn3C)n(C)c3ccc(-c4ccc(CN5CCOCC5)cc4)cc23)cc(OC)c1	-25.7	4.5%	5.8µM*	132.2	56.8*	8.2µM*
CCCCCN=c1ccn(Cc2ccccc2)c2ccccc12	.	.	2.66µM*	.	.	2.11µM*
CCc1sc(C(=O)NCCc2ccc(S(N)(=O)=O)cc2)cc1C	-1.5	.	-4.6%	-2.5	-2.5	2.1%
CC(C)c1nn2c(=O)cc(COC(=O)c3cccs3)nc2s1	.	-1.7%	2.2%	.	3.5	4.0%
CCOC(=O)c1c(-c2ccc(F)cc2)csc1/N=C/N(C)C	-87.2*	25.1µM*	-13.4%	-5.3	-1.2	-9.2%
